Measured values from PubChem BioAssay (EPA / NIEHS).
Active and inactive are the calls of the source. Rule for the calls: active = hit-call score of the fitted dose curve at least 0.9, where 1 is the maximum; inactive = score below 0.9.

Columns and labels:
Conditions in all cases: mRNA level, 48 h; actives raise or lower the signal
[1] = read-out: Cytochrome P450 7A1 (Homo sapiens) (UniProt P22680); assay: LTEA_HepaRG_CYP7A1: Life Technologies and Expression Analysis (LTEA) Assay for Cytochrome P450 7A1 (CYP7A1) using HepaRG (AID 2283496)
Procedure, shortened: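 HepaRG cells plated 48 h, then switched to serum-free induction medium and exposed in duplicate for 48 h to 8-point half-log series from 100 uM in 0.5% DMSO. CYP7A1 mRNA by qRT-PCR (TaqMan), normalized to ACTB/GAPDH/POLR2A; bidirectional fit versus DMSO.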

[2] = read-out: Glutathione S-Transferase (GSTA2), GSTA2 (gene 2939); assay: LTEA_HepaRG_GSTA2: Life Technologies and Expression Analysis (LTEA) Assay for Glutathione S-Transferase (GSTA2) using HepaRG (AID 2283497)
Procedure, shortened: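 HepaRG, 48 h dosing, 8-pt half-log CRC from 100 uM, 0.5% DMSO vehicle, n=2; RNA → Fluidigm TaqMan qRT-PCR; GSTA2 vs ACTB/GAPDH/POLR2A; gain/loss fit vs DMSO.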

[3] = read-out: Glutamate-cysteine ligase catalytic (GCLC), GCLC (gene 2729); assay: LTEA_HepaRG_GCLC: Life Technologies and Expression Analysis (LTEA) Assay for Glutamate-cysteine ligase catalytic (GCLC) using HepaRG (AID 2283498)
Procedure, shortened: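 Read-out is GCLC transcript level by Fluidigm-based TaqMan qRT-PCR, normalized to three housekeeping genes and fitted in both directions relative to 0.5% DMSO. Human HepaRG cells received chemicals for 48 h, up to 100 uM.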

[4] = read-out: growth arrest and DNA damage 45 (GADD45G), GADD45G (gene 10912); assay: LTEA_HepaRG_GADD45G: Life Technologies and Expression Analysis (LTEA) Assay for growth arrest and DNA damage 45 (GADD45G) using HepaRG (AID 2283499)
Procedure, shortened: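 Human hepatic HepaRG line treated 48 h with chemicals (eight concentrations, half-log steps from 100 uM); transcript induction or repression of GADD45G scored by qRT-PCR versus DMSO vehicle.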

[5] = read-out: Glutamate-cysteine ligase regulatory (GCLM), GCLM (gene 2730); assay: LTEA_HepaRG_GCLM: Life Technologies and Expression Analysis (LTEA) Assay for Glutamate-cysteine ligase regulatory (GCLM) using HepaRG (AID 2283500)
Procedure, shortened: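 Differentiated HepaRG cells exposed 48 h in serum-free induction medium to eight half-log concentrations up to 100 uM (0.5% DMSO). GCLM mRNA by TaqMan qRT-PCR, normalized to ACTB, GAPDH and POLR2A; bidirectional fit versus DMSO.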

[6] = read-out: Glutathione S-transferase M3 (GSTM3), GSTM3 (gene 2947); assay: LTEA_HepaRG_GSTM3: Life Technologies and Expression Analysis (LTEA) Assay for Glutathione S-transferase M3 (GSTM3) using HepaRG (AID 2283501)
Procedure, shortened: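 Changes in GSTM3 expression, an oxidative-stress marker, were scored by bidirectional curve fitting against 0.5% DMSO vehicle. Human HepaRG cultures received chemicals for 48 h in duplicate, highest concentration 100 uM with half-log dilutions.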

[7] = read-out: Heat shock 70 kDa protein 1 (HSPA1A), gene 3303; assay: LTEA_HepaRG_HSPA1A: Life Technologies and Expression Analysis (LTEA) Assay for Heat shock 70 kDa protein 1 (HSPA1A) using HepaRG (AID 2283502)
Procedure, shortened: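 Human HepaRG cells in serum-free induction medium were exposed in duplicate for 48 h to 8 half-log concentrations, highest 100 uM, in 0.5% DMSO. HSPA1A mRNA read by TaqMan qRT-PCR, normalized to ACTB, GAPDH, POLR2A, fitted bidirectionally against DMSO.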

[8] = read-out: Hypoxia-inducible factor 1-alpha (Homo sapiens) (UniProt Q16665); assay: LTEA_HepaRG_HIF1A: Life Technologies and Expression Analysis (LTEA) Assay for Hypoxia-inducible factor 1 (HIF1A) Trancription factor using HepaRG (AID 2283503)
Procedure, shortened: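 Differentiated HepaRG cells in serum-free induction medium exposed 48 h, in duplicate, to 8-point half-log series from 100 uM in 0.5% DMSO. HIF1A mRNA measured by TaqMan qRT-PCR, normalized to ACTB/GAPDH/POLR2A, fitted bidirectionally versus DMSO.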

[9] = read-out: 3-Hydroxy-3-Methylglutaryl-CoA Synthase 2 (HMGCS2), HMGCS2 (gene 3158); assay: LTEA_HepaRG_HMGCS2: Life Technologies and Expression Analysis (LTEA) Assay for 3-Hydroxy-3-Methylglutaryl-CoA Synthase 2 (HMGCS2) using HepaRG (AID 2283504)
Procedure, shortened: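 Expression of HMGCS2 in human HepaRG liver cells is measured by qRT-PCR 48 h after dosing (highest 100 uM, half-log series, 0.5% DMSO). Values come from bidirectional concentration-response fitting with DMSO as baseline.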

HGF (gene 3082) = assay: LTEA_HepaRG_HGF: Life Technologies and Expression Analysis (LTEA) Assay for Hepatocyte Growth Facto (HGF) using HepaRG (AID 2283505)
Procedure, shortened: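 Gain or loss of HGF mRNA in human HepaRG liver cells after 48 h chemical exposure; eight concentrations up to 100 uM with 0.5% DMSO vehicle, quantified by TaqMan qRT-PCR.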

Measured: AC50

Chain of Hypoxia-inducible factor 1-alpha (Homo sapiens) (Q16665 whole entry, looked up): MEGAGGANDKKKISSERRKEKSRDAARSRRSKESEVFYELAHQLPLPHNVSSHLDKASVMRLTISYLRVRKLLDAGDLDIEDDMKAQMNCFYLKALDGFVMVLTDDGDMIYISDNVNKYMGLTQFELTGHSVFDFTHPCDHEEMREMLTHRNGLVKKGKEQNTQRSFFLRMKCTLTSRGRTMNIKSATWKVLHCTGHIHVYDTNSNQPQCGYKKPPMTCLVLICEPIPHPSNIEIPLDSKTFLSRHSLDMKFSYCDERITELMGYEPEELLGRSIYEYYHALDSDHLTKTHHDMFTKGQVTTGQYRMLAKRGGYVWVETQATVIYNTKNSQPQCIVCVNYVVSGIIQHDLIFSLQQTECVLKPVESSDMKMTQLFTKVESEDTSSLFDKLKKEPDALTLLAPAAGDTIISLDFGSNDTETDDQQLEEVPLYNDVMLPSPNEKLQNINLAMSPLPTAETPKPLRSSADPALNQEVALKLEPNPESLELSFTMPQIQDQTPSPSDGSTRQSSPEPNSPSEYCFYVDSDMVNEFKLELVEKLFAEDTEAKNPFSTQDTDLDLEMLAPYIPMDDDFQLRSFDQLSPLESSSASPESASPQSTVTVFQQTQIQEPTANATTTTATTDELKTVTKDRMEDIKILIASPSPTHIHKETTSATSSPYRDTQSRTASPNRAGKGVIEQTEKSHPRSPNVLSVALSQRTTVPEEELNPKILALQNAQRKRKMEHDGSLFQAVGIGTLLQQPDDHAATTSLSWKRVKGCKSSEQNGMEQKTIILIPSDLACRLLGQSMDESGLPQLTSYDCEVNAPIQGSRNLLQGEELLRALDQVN

Cc1ccc(-c2cc(C(F)(F)F)nn2-c2ccc(S(N)(=O)=O)cc2)cc1
active: [2] 82.1 µM | [3] 50 µM | [4] 67.5 µM | [9] 73.7 µM
inactive: all other assays above

O=C1NC(=O)C(c2ccccc2)(c2ccccc2)N1
active: [2] 9.92 µM
not listed: [8]
inactive: all other assays above

NC1CCCCC1
not listed: [4]
inactive: all other assays above

O=Cc1ccccc1C=O
inactive: all assays above

CCc1cc(C2=C(C(=O)O)N(c3ccccc3C(F)(F)F)S(=O)(=O)c3ccccc32)cc2c1OCO2
active: [1] 72.2 µM | [2] 78.8 µM | [5] 68.2 µM | [9] 81.4 µM
inactive: all other assays above

CC(C)(C)c1ccccc1
not listed: [4]
inactive: all other assays above

N[C@@H](Cc1c[nH]c2ccccc12)C(=O)O
not listed: [4]
inactive: all other assays above

CCCCC(CC)COP(=O)(OCC(CC)CCCC)OCC(CC)CCCC (stereo unspecified)
not listed: [4]
inactive: all other assays above

CN(C)CCCN1c2ccccc2Sc2ccc(Cl)cc21
active: [1] 81.3 µM | [2] 86.4 µM | [4] 49.7 µM | [7] 76.9 µM | [9] 68.6 µM
inactive: [3] | [5] | [6] | HGF (gene 3082)

Nc1nc(=S)c2[nH]cnc2[nH]1
active: [1] 10.2 µM | [2] 7.68 µM | [3] 15.3 µM | [9] 7.48 µM
not listed: [7]
inactive: all other assays above

CC1(C)C(=O)NC(=O)N1CO
inactive: all assays above

CC(C)NCC(O)c1ccc(O)c(O)c1 (stereo unspecified)
active: [1] 0.212 µM | [2] 0.222 µM | [6] 0.273 µM | [7] 0.116 µM | [9] 0.173 µM | HGF (gene 3082) 0.166 µM
inactive: [3] | [4] | [5]

CCCCC(CC)CO (stereo unspecified)
not listed: [4]
inactive: all other assays above

S=c1[nH]c2ccccc2s1
not listed: [4]
inactive: all other assays above

CCCCCCCCCCCCCCOS(=O)(=O)O
active: [1] 23.7 µM
not listed: [4]
inactive: all other assays above

Cc1occc(=O)c1O
not listed: [8]
inactive: all other assays above

O=C(O)c1[nH]n(-c2ccc(S(=O)(=O)O)cc2)c(=O)c1N=Nc1ccc(S(=O)(=O)O)cc1
not listed: [4]
inactive: all other assays above

Cn1cnc2c1c(=O)[nH]c(=O)n2C
not listed: [1] | [8]
inactive: all other assays above

Nc1nc(Cl)nc2c1ncn2[C@H]1C[C@H](O)[C@@H](CO)O1
inactive: [5] | [6] | [7]
active: [1] 1.2 µM | [2] 1.76 µM | [3] 1.24 µM | [9] 1.49 µM

CCCCCCC(CCCCCCCCCCC(=O)OCC(COC(C)=O)OC(C)=O)OC(C)=O (stereo unspecified)
not listed: [4]
inactive: all other assays above

CC(C)OC(=O)C(C)(C)Oc1ccc(C(=O)c2ccc(Cl)cc2)cc1
active: [9] 4.29 µM
not listed: [4] | [8]
inactive: all other assays above

C#CC(O)C(CC)CCCC (stereo unspecified)
not listed: [4]
inactive: all other assays above

Cc1cc(Cc2ccc(N)c(C)c2)ccc1N
active: [1] 5.09 µM
not listed: [4]
inactive: all other assays above

CCCCOC(=O)CCCCC(=O)OCCCC
not listed: [4]
inactive: all other assays above

C/C=C/C=C/C(=O)O
active: [3] 0.256 µM
not listed: [1] | [4]
inactive: all other assays above

COC(=O)[C@H]1[C@H]2C[C@@H]3c4[nH]c5cc(OC)ccc5c4CCN3C[C@H]2C[C@@H](OC(=O)c2cc(OC)c(OC)c(OC)c2)[C@@H]1OC
inactive: [3] | [5] | HGF (gene 3082)
active: [2] 60.1 µM | [4] 24.6 µM | [6] 42.2 µM | [7] 42.2 µM | [9] 57.8 µM

O=C(Oc1ccccc1)c1cccc(C(=O)Oc2ccccc2)c1
not listed: [4]
inactive: all other assays above

CCOCCOCCO
not listed: [4]
inactive: all other assays above

CS(=O)(=O)c1ccc([C@@H](C[C@H]2CCC(=O)C2)C(=O)Nc2cnccn2)cc1Cl
inactive: [2] | [8] | [9]
active: [3] 1.01 µM | [5] 1.81 µM | [6] 17.6 µM | [7] 13.4 µM | HGF (gene 3082) 1.71 µM

O=C1OC(c2ccc(O)cc2)(c2ccc(O)cc2)c2ccccc21
active: [1] 50 µM | [2] 78.5 µM | [3] 32 µM | [6] 50 µM | [7] 50 µM | [9] 67.6 µM | HGF (gene 3082) 79.4 µM
inactive: [5]

CCCC[C@H]1CN(CC2CCOCC2)C(=O)OC12CCN(C1(C)CCN(C(=O)c3c(C)ncnc3C)CC1)CC2
not listed: [4]
inactive: all other assays above

CC(=O)[C@@]1(O)CC[C@H]2[C@@H]3CCC4=CC(=O)CC[C@]4(C)[C@H]3CC[C@@]21C
not listed: [1] | [8]
inactive: all other assays above

CC(=O)O[C@]1(C(C)=O)CC[C@H]2[C@@H]3C=C(Cl)C4=CC(=O)[C@@H]5C[C@@H]5[C@]4(C)[C@H]3CC[C@@]21C
active: [1] 59 µM | [2] 15.8 µM | [7] 83.4 µM | [9] 67.1 µM
inactive: [3] | [5] | [6] | HGF (gene 3082)

CCCCCCCCCCCCCCCCO
active: [1] 50 µM
not listed: [4]
inactive: all other assays above

CCCCCCCC(=O)OC
not listed: [4]
inactive: all other assays above

O=[Si]=O
not listed: [1] | [4]
inactive: all other assays above

Oc1ccc(O)cc1
not listed: [4] | [8]
inactive: all other assays above

CCc1nc(N)nc(N)c1-c1ccc(Cl)cc1
active: [1] 2.6 µM | [2] 41.8 µM | [9] 68.8 µM | HGF (gene 3082) 50 µM
inactive: [3] | [5] | [6] | [7]

COc1ccc(OC(F)(F)F)cc1CN[C@H]1CCCN[C@H]1c1ccccc1
active: [2] 5.08 µM | [3] 90.1 µM | [7] 73.3 µM | [9] 78.8 µM
not listed: [4]
inactive: all other assays above

CC(=O)O
not listed: [4]
inactive: all other assays above

CC(C)c1cccc(C(C)C)c1NC(=O)NS(=O)(=O)c1cc(C(C)(C)O)co1
active: [9] 62 µM
not listed: [4]
inactive: all other assays above

Cc1cn([C@H]2C=C[C@@H](CO)O2)c(=O)[nH]c1=O
not listed: [4] | [8]
inactive: all other assays above

CC(N)=O
not listed: [4] | [8] | HGF (gene 3082)
inactive: all other assays above

NC(=Nc1ccccc1)Nc1ccccc1
not listed: [4]
inactive: all other assays above

Cc1ccc(C(C)(C)C)c(O)c1
not listed: [4]
inactive: all other assays above

CO[C@@H]1COCC[C@@H]1N[C@@H]1CC[C@@](C(=O)N2CCc3ncc(C(F)(F)F)cc3C2)(C(C)C)C1
not listed: [4]
inactive: all other assays above

NCCOCCOCCN
not listed: [4]
inactive: all other assays above
